We go through 9 compounds from PubChem BioAssay.

A short description of assay [1]: E. coli DRC41 culture turbidity changes, primary screen, E. coli filamentation inducer project, strain DRC41, OD650, 48 h (AID 1152).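 Note: E. coli MC1000 strain DRC41 lacking acrAB efflux pump and sulA.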 To be noted: E. coli DRC41 (acrAB sulA), higher = more signal, called active from +8 up or from −8 down.
The nature of assay [2]: small-molecule binders of probe aLefty1, primary screen, biochemical, small-molecule microarray, 635/667 nm fluorescence (AID 1153).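 Note: score merges spot fluorescence with signal-to-noise ratio from the scanned slide images.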 To be noted: higher = more signal.
Assay [3] can be described thus: PSAC antagonists in infected red cells, primary screen, cell-based, P. falciparum Indochina, OD700, 1 h (AID 1154). As to conditions: P. falciparum Indochina infected RBC osmotic lysis, higher = more signal, called active from +8 up or from −8 down.
A short description of assay [4]: PSAC antagonists in infected red cells, primary screen, cell-based, P. falciparum Indochina, OD700, 2 h (AID 1155).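 Note: lysis reports solute entry through the parasite surface anion channel PSAC; channel blockers reduce lysis of infected cells.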 To be noted: P. falciparum Indochina infected erythrocytes, osmotic lysis OD700; higher = more signal, called active from +8 up or from −8 down.
A short description of assay [5]: osmotic lysis modulators in infected erythrocytes, primary screen, PSAC antagonist project, cell-based, P. falciparum Indochina, OD700, 3 h (AID 1156). As to conditions: higher = more signal, called active from +8 up or from −8 down.
Assay [6] can be described thus: PSAC antagonists in infected red cells, primary screen, cell-based, P. falciparum Indochina, OD700, 18 h (AID 1157). To be noted: P. falciparum Indochina infected erythrocytes, osmotic lysis OD700, 18 h; higher = more signal, called active from +8 up or from −8 down.
A short description of assay [7]: modulators of S6 phosphorylation in cells, primary screen, cell-based, A549, cytoblot, luminescence, serum-stimulated (AID 1158).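 Note: serum-stimulated A549 lung adenocarcinoma cells; signal is phosphorylated S6 detected by cytoblot immunostaining with HRP secondary.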 As to conditions: A549 phospho-S6 cytoblot, 5 h, higher = more signal.
Assay [8] addresses NADPH oxidase 2 (Homo sapiens) (UniProt P04839). Nature of the assay: NOX2-dependent H2O2 signal modulators, primary screen, NOX inhibitor project, cell-based, HEK293-NOX2, PMA-stimulated, Amplex Red fluorescence (AID 1159). Note: test concentration not given here. To be noted: 45 min, higher = more signal, called active from +8 up or from −8 down.
Assay [9] concerns the target NADPH oxidase 4 (Homo sapiens) (UniProt Q9NPH5). In words: NOX4-dependent H2O2 signal modulators, primary screen, NOX inhibitor project, cell-based, HEK293-NOX4, tetracycline-induced, Amplex Red fluorescence (AID 1160). As to conditions: 45 min, higher = more signal, called active from +8 up or from −8 down.
In assay [10] the target is NADPH oxidase 5 (Homo sapiens) (UniProt Q96PH1). Nature of the assay: NOX5-dependent H2O2 signal modulators, primary screen, NOX inhibitor project, cell-based, HEK293-NOX5, Amplex Red fluorescence (AID 1161). As to conditions: HEK293-NOX5, ionomycin, 45 min, higher = more signal.
Sequence of NADPH oxidase 5 (Homo sapiens) (Q96PH1 whole entry, looked up): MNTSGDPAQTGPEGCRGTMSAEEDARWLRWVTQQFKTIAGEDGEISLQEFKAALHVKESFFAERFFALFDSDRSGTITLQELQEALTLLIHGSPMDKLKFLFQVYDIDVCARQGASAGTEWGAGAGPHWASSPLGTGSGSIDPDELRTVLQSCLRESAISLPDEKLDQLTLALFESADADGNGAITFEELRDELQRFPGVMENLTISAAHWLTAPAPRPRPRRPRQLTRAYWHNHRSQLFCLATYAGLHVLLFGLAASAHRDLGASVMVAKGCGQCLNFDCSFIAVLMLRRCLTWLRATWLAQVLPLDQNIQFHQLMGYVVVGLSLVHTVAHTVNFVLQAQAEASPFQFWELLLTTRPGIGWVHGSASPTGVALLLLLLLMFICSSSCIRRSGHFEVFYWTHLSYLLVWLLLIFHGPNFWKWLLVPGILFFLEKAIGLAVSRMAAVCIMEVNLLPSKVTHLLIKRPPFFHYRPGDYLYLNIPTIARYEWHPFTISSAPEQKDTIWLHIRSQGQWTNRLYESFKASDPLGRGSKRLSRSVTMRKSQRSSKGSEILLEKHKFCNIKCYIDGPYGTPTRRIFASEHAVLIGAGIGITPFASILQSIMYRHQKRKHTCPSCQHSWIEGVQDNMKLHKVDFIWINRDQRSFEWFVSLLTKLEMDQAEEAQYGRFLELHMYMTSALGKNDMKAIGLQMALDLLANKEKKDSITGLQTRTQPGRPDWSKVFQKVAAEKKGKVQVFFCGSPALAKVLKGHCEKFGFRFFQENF
Assay [11] in a line: A549 cell viability effects, profiling panel, calcein-AM fluorescence, 48 h, basal (AID 1162). Note: test concentration not given here. To be noted: higher = more signal.
Assay [12] in a line: adipocyte viability effects, profiling panel, cell-based, 3T3-L1 adipocytes, calcein-AM fluorescence, 48 h, basal (AID 1163). Note: test concentration not given here. As to conditions: 3T3-L1 adipocytes viability, higher = more signal.
Assay [13] in a line: HepG2 cell viability effects, profiling panel, calcein-AM fluorescence, 48 h, basal (AID 1164). Note: test concentration not given here. To be noted: higher = more signal.
Assay [14] is described as follows: MM1S cell viability effects, profiling panel, calcein-AM fluorescence, 48 h, basal (AID 1165).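 Note: viability of MM1S multiple myeloma cells under basal unstimulated conditions; test concentration not given here.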 To be noted: higher = more signal.
Assay [15] can be described thus: basal RPMI8226 viability, no added stimulus, profiling panel, cell-based, calcein-AM fluorescence, 48 h, PK04 Diversity Set (AID 1166).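 Note: cells grown under basal conditions without added stimulus; test concentration not given here.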 To be noted: RPMI8226 myeloma viability, higher = more signal.
The nature of assay [16]: basal HepG2 mitochondrial membrane potential changes, profiling panel, cell-based, JC-1 fluorescence, 24 h, 100 nL compound (AID 1167). Note: test concentration not given here. As to conditions: higher = more signal.
Assay [17] is described as follows: basal 3T3-L1 adipocyte mitochondrial potential changes, profiling panel, cell-based, JC-1 fluorescence, 3T3-L1 adipocytes, 24 h, 100 nL compound (AID 1168). Note: test concentration not given here. As to conditions: JC-1 mitochondrial fluorescence, higher = more signal, called active from +8 up or from −8 down.
A short description of assay [18]: basal RPMI8226 mitochondrial membrane potential changes, profiling panel, cell-based, JC-1 fluorescence, 24 h, 100 nL compound (AID 1169). Note: test concentration not given here. As to conditions: RPMI8226 myeloma, JC-1 mitochondrial potential fluorescence, higher = more signal.
A short description of assay [19]: basal MM1S mitochondrial membrane potential changes, profiling panel, cell-based, JC-1 fluorescence, 24 h, 100 nL compound (AID 1170). Note: test concentration not given here. To be noted: higher = more signal.
A short description of assay [20]: A549 lung cancer cell viability effects, profiling panel, resazurin fluorescence, 24 h, PK04 Diversity Set (AID 1171). Note: test concentration not given here. To be noted: higher = more signal, called active from +8 up or from −8 down.

Molecules are shown by their SMILES. Calls of active or inactive are those of the source.

Sequence of NADPH oxidase 2 (Homo sapiens) (P04839 whole entry, looked up): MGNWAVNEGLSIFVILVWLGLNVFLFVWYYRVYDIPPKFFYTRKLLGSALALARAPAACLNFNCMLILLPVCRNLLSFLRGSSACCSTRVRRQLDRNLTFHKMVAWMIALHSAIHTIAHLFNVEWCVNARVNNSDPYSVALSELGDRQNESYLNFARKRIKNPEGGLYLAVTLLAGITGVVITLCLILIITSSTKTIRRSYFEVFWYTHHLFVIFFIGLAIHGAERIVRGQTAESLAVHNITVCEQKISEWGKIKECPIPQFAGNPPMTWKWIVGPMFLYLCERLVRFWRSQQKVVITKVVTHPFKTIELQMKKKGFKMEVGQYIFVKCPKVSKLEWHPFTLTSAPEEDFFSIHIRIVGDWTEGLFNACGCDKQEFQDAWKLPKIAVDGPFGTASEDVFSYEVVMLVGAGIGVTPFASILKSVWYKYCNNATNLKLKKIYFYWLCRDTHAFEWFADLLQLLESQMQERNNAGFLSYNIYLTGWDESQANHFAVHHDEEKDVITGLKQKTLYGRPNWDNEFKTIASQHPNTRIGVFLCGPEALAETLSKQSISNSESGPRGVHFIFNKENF
Sequence of NADPH oxidase 4 (Homo sapiens) (Q9NPH5 whole entry, looked up): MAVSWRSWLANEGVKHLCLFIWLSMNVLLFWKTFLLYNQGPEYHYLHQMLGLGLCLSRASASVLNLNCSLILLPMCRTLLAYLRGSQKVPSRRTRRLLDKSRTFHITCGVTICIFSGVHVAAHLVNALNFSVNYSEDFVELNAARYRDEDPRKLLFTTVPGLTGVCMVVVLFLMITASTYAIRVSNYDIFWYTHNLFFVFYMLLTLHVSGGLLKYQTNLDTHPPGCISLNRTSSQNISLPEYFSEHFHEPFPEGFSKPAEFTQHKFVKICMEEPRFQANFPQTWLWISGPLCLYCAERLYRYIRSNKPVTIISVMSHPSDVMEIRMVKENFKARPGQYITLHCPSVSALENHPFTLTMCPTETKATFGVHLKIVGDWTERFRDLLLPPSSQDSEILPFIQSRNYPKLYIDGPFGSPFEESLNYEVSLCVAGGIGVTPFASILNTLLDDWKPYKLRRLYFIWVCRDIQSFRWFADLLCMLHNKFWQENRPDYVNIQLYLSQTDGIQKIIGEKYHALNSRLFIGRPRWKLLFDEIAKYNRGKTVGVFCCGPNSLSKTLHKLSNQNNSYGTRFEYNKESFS

As for `NC(=O)NCC#Cc1ccc2c(c1)[C@]1(C(=O)N2)[C@H](c2ccc(O)cc2)N2[C@H](c3ccccc3)[C@H](c3ccccc3)OC(=O)[C@H]2[C@@H]1C(=O)N1CCN(c2ncccn2)CC1`, the z-score in [1] is 0.642 (inactive); in [3], 1.36 (inactive); in assay [4], 0.747 (inactive); in [5], 0.458 (inactive); in assay [6] it was 0.565 (inactive); in assay [7] it was -0.0168. Besides, the z-score in [8] is 1.06 (inactive); in assay [9], 0.478 (inactive); in assay [10] it was 1.68; in [11], 0.719; in [12] it was 0.464; in assay [13], -1.08. In addition, the z-score is 0.252 in [14]; 0.719 in assay [15]; -1.83 in [16]; -0.197 (inactive) in assay [17]; 0.591 in assay [18]; 1.06 in [19]. Further, the z-score in assay [20] was 0.956 (inactive). Besides, in assay [2], the composite z-score is 0.266.
Turning to `C=C(/C(=C/C[C@@H](OC(C)=O)c1ccc(CO)o1)c1cnc2ccccc2c1)C(C)C`, the z-score was 0.727 (inactive) in assay [1]; 4.83 (inactive) in [3]; 1.28 (inactive) in assay [4]; 1.74 (inactive) in [5]; 0.332 (inactive) in assay [6]; 1.04 in assay [7]. Also, the z-score was 0.334 (inactive) in assay [8]; -1.99 (inactive) in assay [9]; -0.957 in assay [10]; -0.0718 in [11]; 1.36 in [12]; -1.07 in assay [13]. Further, the z-score was -0.644 in assay [14]; -0.596 in assay [15]; -1.33 in [16]; -0.561 (inactive) in [17]; -0.292 in assay [18]; 0.335 in assay [19]. In addition, the z-score in [20] was -1.45 (inactive). Besides, in [2], the composite z-score was -0.147.
As to `CO[C@H]1O[C@H](CO)[C@@H](OC(=O)Nc2ccc(C(F)(F)F)cc2)[C@H](OC(=O)Nc2ccccc2)[C@@H]1OC(=O)Nc1ccccc1`, the z-score in [1] was -0.744 (inactive); in assay [3] it was 7.34 (inactive); in [4] it was 1.01 (inactive); in [5], -0.886 (inactive); in assay [6], 0.863 (inactive); in assay [7], -0.143. For the same compound, the z-score in assay [8] was 0.179 (inactive); in assay [9], -0.513 (inactive); in assay [10] it was -0.468; in [11] it was -0.902; in [12] it was -0.133; in assay [13], -1.28. In addition, the z-score was -2.72 in [14]; -2.84 in assay [15]; -0.901 in assay [16]; -1.47 (inactive) in [17]; -0.828 in assay [18]; 0.469 in [19]. The z-score in [20] is -0.0537 (inactive). For the same compound, in [2], the composite z-score is -0.407.
As for `COc1cc(CO)cc(I)c1O[C@H]1C=C(C(=O)NCCO)C[C@@H](N(CCc2cccc(F)c2)C(=O)CCC2CCCC2)[C@@H]1O`, the z-score in [1] was -0.429 (inactive); in assay [3], 16.3 (active); in assay [4] it was 3.94 (inactive); in [5], 4.42 (inactive); in [6], 1.53 (inactive); in assay [7] it was -0.165. Moreover, the z-score in assay [8] is 1.47 (inactive); in [9], 0.145 (inactive); in [10], -2.23; in [11] it was -1.5; in assay [12], 2.06; in [13], -2.23. In addition, the z-score in assay [14] was -3.19; in assay [15] it was -4.28; in assay [16], -1.09; in assay [17] it was 0.525 (inactive); in [18], -1.2; in assay [19] it was -1.96. Besides, in assay [20], the z-score is -2.26 (inactive). This compound also had a composite z-score in [2] of 0.437.
On to `COc1ccc(C(O)C2C=CC3C(=O)N(c4ccccc4)C(=O)C3N2Nc2ccccc2)c2ccccc12` (stereo not given), for which the z-score in assay [1] is -0.831 (inactive); in assay [3] it was 6.65 (inactive); in assay [4], 1.75 (inactive); in [5], 0.303 (inactive); in assay [6], 1.34 (inactive); in [7] it was -0.654. The z-score was -1.48 (inactive) in assay [8]; -3.15 (inactive) in assay [9]; -2.57 in assay [10]; -0.308 in assay [11]; -2.02 in assay [12]; 0.407 in assay [13]. The z-score in assay [14] was -0.174; in assay [15], -0.858; in assay [16], -1.37; in assay [17] it was -0.849 (inactive); in assay [18], -0.86; in assay [19] it was -0.978. Also, the z-score in assay [20] was -0.301 (inactive). The composite z-score in assay [2] was determined as 0.318.
On to `C=CC[C@]1(C(=O)O)N=C(c2ccc(OCCCO)cc2)O[C@H]1c1ccccc1CN=[N+]=[N-]`, for which the z-score is 0.0533 (inactive) in assay [1]; 13.7 (active) in assay [3]; 1.93 (inactive) in assay [4]; -0.055 (inactive) in [5]; 0.665 (inactive) in assay [6]; -0.0651 in assay [7]. For the same compound, the z-score in assay [8] is 0.324 (inactive); in assay [9], 1.03 (inactive); in assay [10], 1.58; in assay [11] it was 1.32; in assay [12] it was -1.06; in assay [13] it was 0.243. Besides, the z-score in assay [14] was 0.869; in assay [15], 0.293; in assay [16], -0.131; in assay [17], 0.0284 (inactive); in assay [18], -0.57; in assay [19] it was -0.587. In addition, the z-score in assay [20] is -0.506 (inactive). Moreover, the composite z-score in assay [2] was 0.0425.
As for `CC1(C)C(=O)C(c2ccccc2)=C2CN3C(=O)N(CCc4ccccc4)C(=O)C3(Cc3ccccc3)C=C21` (stereo not given), the z-score in [1] is -1.23 (inactive); in [3], 2.06 (inactive); in assay [4], 0.541 (inactive); in assay [5] it was 0.483 (inactive); in [6], 0.861 (inactive); in [7] it was -0.196. The z-score is -0.147 (inactive) in assay [8]; 0.405 (inactive) in assay [9]; -1.62 in assay [10]; -0.739 in assay [11]; -0.295 in assay [12]; 0.54 in [13]. For the same compound, the z-score in assay [14] is -0.0119; in assay [15] it was 0.0826; in assay [16] it was 0.000299; in assay [17] it was -0.385 (inactive); in assay [18] it was -0.871; in assay [19] it was -1.52. Besides, in assay [20], the z-score is 0.199 (inactive). The same compound had a composite z-score in assay [2] of 0.647.
Consider `CC(C)N1C(=O)c2ccccc2[C@](C)(C(=O)NC2CC2)[C@@H]1c1ccc(CO)cc1`, for which the z-score in [1] was 0.897 (inactive); in assay [3], 0.838 (inactive); in assay [4], 0.122 (inactive); in assay [5], -0.173 (inactive); in assay [6], 0.475 (inactive); in assay [7], -0.0085. Moreover, the z-score in assay [8] was -0.987 (inactive); in [9] it was -0.354 (inactive); in assay [10], -0.547; in assay [11], -0.778; in assay [12], -0.415; in assay [13], 0.176. The z-score in [14] is 0.0418; in assay [15], 0.27; in assay [16], 1.57; in assay [17], 0.343 (inactive); in [18], 0.747; in assay [19] it was -0.847. For the same compound, the z-score in assay [20] is 0.688 (inactive). In assay [2], the composite z-score is 0.0451.
Consider `CC(C)C(=C=CC[C@H](O)c1ccccc1OCCO)CCO`, for which the z-score in assay [1] is -0.42 (inactive); in assay [3], 2.08 (inactive); in assay [4], -0.0743 (inactive); in assay [5], -0.163 (inactive); in assay [6], 0.013 (inactive); in [7] it was -0.2. The z-score was -0.353 (inactive) in [8]; 0.323 (inactive) in assay [9]; -0.738 in assay [10]; -0.417 in assay [11]; -1.06 in assay [12]; -0.07 in assay [13]. In addition, the z-score in assay [14] was -0.256; in [15], -1.56; in assay [16], -0.926; in [17] it was -0.318 (inactive); in [18], -0.424; in assay [19] it was -0.305. Further, the z-score in assay [20] was -0.245 (inactive). In [2], the composite z-score was -0.0576.
